The text below walks through data of PubChem BioAssay (NCI).

The nature of assay [1]: NCI Yeast Anticancer Drug Screen. Data for the rad50 strain (AID 155).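 Also: 0% = growth of vehicle-only cultures of the same strain.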 The conditions noted are these: S. cerevisiae rad50 strain growth inhibition, stronger effect = higher value; at 50.0 µM unless noted. In short, it runs like this: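 Growth of the mutant yeast was measured after compound exposure and referenced to vehicle-treated cultures.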
The nature of assay [2]: NCI Yeast Anticancer Drug Screen. Data for the mec2-1 strain (AID 157). The conditions noted are these: S. cerevisiae mec2-1 strain, stronger effect = higher value; at 50.0 µM unless noted. The essentials: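 Yeast mec2-1 mutant treated with compound. Readout: growth inhibition vs vehicle controls.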
Assay [3] can be described thus: NCI Yeast Anticancer Drug Screen. Data for the sgs1 mgt1 strain (AID 161).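 Also: 0% = growth of cultures given vehicle only.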 Particulars: S. cerevisiae sgs1 mgt1 strain, stronger effect = higher value; at 50.0 µM unless noted. The essentials: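 Test agents were incubated with a DNA-repair-mutant yeast strain. Growth was then read and compared against vehicle-treated controls.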
The nature of assay [4]: NCI Yeast Anticancer Drug Screen. Data for the cln2 rad14 strain (AID 165).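 Also: 0% = growth equal to vehicle treated cultures.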 Particulars: S. cerevisiae cln2 rad14 strain, stronger effect = higher value; at 50.0 µM unless noted. In short, it runs like this: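 cln2 rad14 yeast strain; compound exposure; growth inhibition read vs vehicle controls.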
Assay [5] is described as follows: NCI Yeast Anticancer Drug Screen. Data for the bub3 strain (AID 167). The conditions noted are these: S. cerevisiae bub3 mutant strain, stronger effect = higher value; at 50.0 µM unless noted. The essentials:
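Whole-cell yeast assay. The mutant strain was incubated with compounds, and growth inhibition was determined by comparison with vehicle-treated cells.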

Assay [6] is described as follows: NCI Yeast Anticancer Drug Screen. Data for the mlh1 rad18 strain (AID 175). The conditions noted are these: S. cerevisiae mlh1 rad18 strain growth inhibition, stronger effect = higher value; at 50.0 µM unless noted. The essentials: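 Yeast w/ defined DNA-repair lesions; compound exposure; growth vs vehicle controls → % inhibition.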

Compounds without any hit were thinned out: in the full panel of roughly 79,000, 15% have a hit. Unmarked numbers belong to inactive results. The source made the active and inactive calls. Rule as the data show it: active = growth inhibition above about 70%; inactive = the rest.

Consider `CCCCCCCCCCCC(=O)NCc1ccc(OC(=O)CCCCCCCCCCC)c(OC)c1`, for which the growth inhibition in assay [1] was -7.55%; in assay [2], -9.8%; in assay [3], -6.3%; in assay [4], -34.1%; in assay [5] it was 4.1%; in assay [6], -8.85%.
`CCCCOC(=O)NC(=O)c1cn(CCCOC(=O)NCCCCCCNC(=O)OCCCn2cc(C(=O)NC(=O)OCCCC)c(=O)[nH]c2=O)c(=O)[nH]c1=O`: the growth inhibition in assay [1] is -1.1%; in assay [2] it was 2.75%; in assay [3], -4.2%; in assay [4], 24.6%; in assay [5], -6.35%; in assay [6] it was -33.1%.
Turning to `CC(=O)Nc1cc(Cl)ccc1F`, the growth inhibition in assay [1] is 14.1%; in assay [2], -6.15%; in assay [3], 12.4%; in assay [4], -7.1%; in assay [5], -0.7%; in assay [6] it was 17.9%.
In the case of `CCCCCCCCN1C(=O)CCC1=O`, the growth inhibition in assay [1] is -1.45%; in assay [2], -19.4%; in assay [3] it was -6.3%; in assay [4], 0.5%; in assay [5], -14.9%; in assay [6], -0.5%.
As for `CN(C)c1nc(S(C)(=O)=O)nc2nc(Cl)[nH]c12`, the growth inhibition is 6.2% in assay [1]; -13.6% in assay [2]; -0.85% in assay [3]; -7.1% in assay [4]; 3.65% in assay [5]; -9.8% in assay [6].
Take `Cc1ccnc(NS(=O)(=O)c2ccc(N=[N+]=[N-])cc2)n1`: the growth inhibition in assay [1] is -3.2%; in assay [2], -6%; in assay [3], 1.9%; in assay [4] it was -7.4%; in assay [5] it was -17.6%; in assay [6] it was -14%.
Turning to `COC(=O)CCc1ccco1`, the growth inhibition is 10.6% in assay [1]; -10% in assay [2]; 3.4% in assay [3]; 2.5% in assay [4]; 6.95% in assay [5]; 12.7% in assay [6].
For the molecule `Cc1cc(C(C)(C)C)cc(CNC2CCCCC2)c1O`, the growth inhibition in assay [1] is -4.35%; in assay [2], -27.4%; in assay [3], -25.4%; in assay [4] it was -18%; in assay [5] it was -35.2%; in assay [6], 10.2%.
For `CCCCCCCCCc1cc(=O)c2c(O)cccc2o1`, the growth inhibition in assay [1] was -25.8%; in assay [2], -30.6%; in assay [3] it was -11%; in assay [4] it was -20.1%; in assay [5] it was 18.6%; in assay [6], -22.4%.
Consider `CC(C)N1CCN(c2ccncc2S(=O)(=O)N2CCCC2)CC1`, for which the growth inhibition was 2.7% in assay [1]; 4.8% in assay [2]; -4.65% in assay [3]; -33.9% in assay [4]; 1.35% in assay [5]; 8.4% in assay [6].
Regarding `CC(=O)Nc1ccc(NC(=O)NCCCCCCNC(=O)Nc2ccc(NC(C)=O)cc2)cc1`, the growth inhibition in assay [1] is -1.5%; in assay [2], 2.7%; in assay [3], -21.6%; in assay [4], -20.6%; in assay [5] it was -1.7%; in assay [6], 5.5%.
For `CCN(CC)CCN=Cc1ccccc1OC`, the growth inhibition was 15.9% in assay [1]; -29.5% in assay [2]; -3.85% in assay [3]; 3.15% in assay [4]; 11.3% in assay [5]; 15.2% in assay [6].
`O=C(O)CSc1nc2ccccc2[nH]1`: the growth inhibition was 3.5% in assay [1]; 1.55% in assay [2]; -36% in assay [3]; -13.9% in assay [4]; -35.4% in assay [5]; 10% in assay [6].
On to `C=C(CC(O)(C(F)(F)F)C(F)(F)F)CC(O)(C(F)(F)F)C(F)(F)F`, for which the growth inhibition is 64.8% in assay [1]; 94.5% (active) in assay [2]; 63.9% in assay [3]; 65.6% in assay [4]; 95% (active) in assay [5]; 95% (active) in assay [6].
`CCOC(=O)C1=C(C(=O)c2ccc(OC)cc2)C(c2ccc([N+](=O)[O-])cc2)C(C(=O)c2ccc(OC)cc2)=C(C(=O)OCC)N1`: the growth inhibition in assay [1] is 11.1%; in assay [2], 5.8%; in assay [3] it was 0.1%; in assay [4], 14.1%; in assay [5], 4.95%; in assay [6] it was -3.25%.
On to `Cc1cn(C2CC3C(COC(c4ccccc4)N3O)O2)c(=O)[nH]c1=O` (stereo unspecified), for which the growth inhibition in assay [1] is 0.1%; in assay [2], -8.65%; in assay [3], 21.2%; in assay [4], 2.7%; in assay [5] it was -2.95%; in assay [6], 7.15%.
As for `Cc1cc2nc3c4ccccc4scc-3c2cc1C`, the growth inhibition in assay [1] was 99% (active); in assay [2], 99.3% (active); in assay [3] it was 99.3% (active); in assay [4] it was 99% (active); in assay [5] it was 99.1% (active); in assay [6], 98% (active).
For the molecule `CSc1nc(NC2OC(COC(C)=O)C(OC(C)=O)C(OC(C)=O)C2OC(C)=O)c(N=CC=Nc2c(NC3OC(COC(C)=O)C(OC(C)=O)C(OC(C)=O)C3OC(C)=O)nc(SC)[nH]c2=O)c(=O)[nH]1` (stereo unspecified), the growth inhibition is -13.8% in assay [1]; -17.7% in assay [2]; -13.8% in assay [3]; -17.7% in assay [4]; 6.6% in assay [5]; 5.75% in assay [6].
Turning to `O=C(CC1CCCCC1)OCCOCCO`, the growth inhibition in assay [1] is -7.9%; in assay [2] it was -5.7%; in assay [3], -27.6%; in assay [4], 3.35%; in assay [5], -2.85%; in assay [6], -3.5%.
Consider `NC(=O)C(=CN1CC(=O)NC1=S)C(N)=O`, for which the growth inhibition in assay [1] was -23.3%; in assay [2], -23.4%; in assay [3], -2.4%; in assay [4] it was 9.85%; in assay [5], -9.05%; in assay [6] it was 17.1%.
For `CCN(Cc1ccccc1)c1nnnn1-c1ccccc1`, the growth inhibition in assay [1] is -2.5%; in assay [2] it was -5.25%; in assay [3] it was 8%; in assay [4], 6.75%; in assay [5] it was 12.1%; in assay [6], -10.6%.
